# Assay outcomes from PubChem.
# HCMV inh: qHTS Assay for inhibitors of the human cytomegalovirus (HCMV) | activity change, negative = inhibition, % at 57.5 µM | AID 1259415, 2018 | HFF cells, HCMV-luciferase reporter, 72 h; hits give low values | 4.5% of 410,000 active; in the data active means activity change below about -60%; inconclusive means no clear call, values can overlap the other calls; inactive means above about -39%
#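 After 16 h attachment at 37C, HFF cells received test compound and HCMV-luciferase (1 PFU/cell); reporter luminescence read 72 h later, data normalized against buffer-only and known inhibitor Salinomycin.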
# Vaccinia Venus: qHTS for Stage-Specific Inhibitors of Vaccinia Orthopoxvirus: Venus Reporter Primary qHTS; 0.46% of 330,000 active; Vaccinia virus Venus reporter expression, fluorescence; Potency, µM (doses to about 36.5 µM), inactives show at the top dose activity change, negative = inhibition, most hits filed as inhibitors; AID 720580, 2013; calls by dose curve; tested in A549 cells; further: potency means the concentration at half of the fitted maximal effect; nearly all actives have a fitted effect of over 30% in size
# HCV inh: qHTS Assay for Inhibitors of Hepatitis C Virus (HCV); Huh7.5.1 HCVcc-Cre infection, luciferase reporter, 44 h; Potency, µM (series often up to 41.8 µM), for the others: top-dose activity change, negative = inhibition, hits mostly inhibitors; 3.4% of 340,000 active; AID 651820, 2012; active means well fitted inhibition curve with a large enough effect; inconclusive means small, poorly fitted or top-dose-only effect, or another doubt; inactive means no such curve, though single readings can be large or run the other way; further: potency means the concentration at half of the fitted maximal effect
#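 A cell-based infection assay in which seeded cells (1,000 per well) receive test compound after 4 h, are inoculated with HCVcc-Cre at approximately 0.5 moi, and are incubated 44 h before luminescence detection.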
# MARV entry inh: qHTS for inhibitors of binding or entry into cells for Marburg Virus; Marburg virus pseudotyped entry inhibition, cell reporter; Potency, µM (doses to about 37.8 µM), for the others: at the top dose activity change, negative = inhibition, hits mostly inhibitors; 1.8% of 300,000 active; AID 540276, 2011; calls by dose curve; tested in HEK293 cells; further: potency means the concentration at half of the fitted maximal effect
# VACV mCherry inh: qHTS for Stage-Specific Inhibitors of Vaccinia Orthopoxvirus: mCherry Reporter Primary qHTS; Vaccinia virus mCherry reporter infection, fluorescence; Potency, µM (doses to about 36.5 µM), for inactives: at the top dose activity change, negative = inhibition, hits mostly inhibitors; 0.63% of 310,000 active; AID 720579, 2013; calls by dose curve; tested in A549 cells; further: potency means the concentration at half of the fitted maximal effect; nearly all actives have a fitted effect of over 35% in size
# LASV entry inh: qHTS for Inhibitors of binding or entry into cells for Lassa Virus. Lassa virus pseudotype entry inhibition, cell reporter. Potency, µM (highest dose often 37.9 µM), for inactives: top-dose activity change, negative = inhibition, usual class: inhibitors. 1.2% of 300,000 active. AID 540256, 2011; calls by dose curve; tested in HEK293 cells; further: potency means the concentration at half of the fitted maximal effect; nearly all actives have a fitted effect of over 50% in size
# Starred values were filed as active, the others as inactive; i = inactive; ? = inconclusive; . = not tested or not shown; + = active, no number; ! = not active in a repeat; [ ] = remark or other dose. This is a sample that favours compounds with a hit; in the whole collection about 7.8% have one here. On the % scale 0 is the no-effect control and ±100 the full control effect.
SMILES,HCMV inh,Vaccinia Venus,HCV inh,MARV entry inh,VACV mCherry inh,LASV entry inh
CC(N)C(=O)OC(C)(C)Cc1ccc(Cl)cc1 (stereo not given),-19,-13%,-11%,10µM*!,-2%,?
COc1ccc(CNC(=O)COc2ccc(S(=O)(=O)N3CCCCC3)cc2Cl)cc1,5,-20%,?,?,-12%,13µM*
COc1ccc(Cl)cc1C(=O)Nc1ccccc1N1CCCCC1,-15,.,11µM*,.,.,.
Cc1ccccc1NC(=O)c1sc2nc(-c3cc4ccccc4oc3=O)[nH]c(=O)c2c1C,5,-1%,.,.,-9%,18%[46.1 µM]
CCOC(=O)c1c(NC(=O)CSc2cn(CCNC(=O)c3ccccc3OC)c3ccccc23)sc2c1CCCC2,-22,-5%,.,?,-13%,-2%[46.1 µM]
CCCCN(CCCNC(=O)Cn1nc(CC)n2c(cc3sc(C)cc32)c1=O)Cc1ccccc1,-25,.,8.9µM*,.,.,.
O=C(Nc1cccc(F)c1)C1CCN(S(=O)(=O)c2ccc3[nH]c4c(c3c2)CCCCC4)CC1,+,?,.,.,-24%,?
CCCNC(=O)Cn1c(=O)cc(C)c2c(C)nn(-c3cccc(F)c3)c21,-2,-7%,.,.,0%,18%[46.1 µM]
CCOC(=O)CSc1nc(CC)nc2ccccc12,-16,-6%,-25%,-2%,-16%,-6%
Cc1ccc(CNc2ncnc3c2nc2n3CCCC2)cc1,-16,-14%,.,.,-5%,-10%[46.1 µM]
Cc1ccc(C)c(CN2CCCN(Cc3ccccc3C)S2(=O)=O)c1,?,-5%,.,.,-3%,-3%[46.1 µM]
Cc1cc(/C=N/NC(N)=S)c(C)n1-c1cccc(Cl)c1,-65*,-15%,-22%,?,-22%,?
O=C(C1CCN(c2nnc(N3CCCC3=O)s2)CC1)N1CCN(c2cccc(C(F)(F)F)c2)CC1,-79*,.,?,.,.,.
O=C(Nc1ncc([N+](=O)[O-])s1)c1cccc([N+](=O)[O-])c1,-99*,?,?,.,?,.
CCCCC(=O)NC(c1ccco1)c1cc(Cl)c2cccnc2c1O (stereo not given),-96*,?,8.9µM*,?,13µM*,?
COc1cc2c(cc1OC)C(C)N(C(=S)Nc1ccccc1)CC2 (stereo not given),-14,-5%,-8%,18%,-11%,?
O=C(C1CCC(Cn2c(=S)[nH]c3ccccc3c2=O)CC1)N1CCN(c2ccccn2)CC1 (stereo not given),-91*,-9%,13µM*,-7%[46.1 µM],-11%,?
CCCN1CCC(NC(=O)Nc2cc(Cl)ccc2OC)CC1,9,.,-30%,.,.,.
CCOc1ccc(C(=O)c2cn(Cc3ccc(Cl)cc3)c3cc(OC)c(OC)cc3c2=O)cc1,-32,?,.,?,-14%,-27%[46.1 µM]
CCc1nnc(SC(CC)C(=O)Nc2ccc(OC)c(Cl)c2)c2cc3occc3n12 (stereo not given),?,-13%,.,.,2%,-18%[46.1 µM]
O=C(NCCSc1c(-c2ccc(Br)cc2)[nH]c2ccccc12)c1ccc(S(=O)(=O)N2CCOCC2)cc1,-25,-20%,.,?,-15%,-23%[46.1 µM]
COc1cc2ncc(-c3ccccc3)nc2cc1OC,.,-19%,.,.,-2%,.
COc1ccc(CC2S/C(=N/N=C/c3ccc(O)cc3)NC2=O)cc1 (stereo not given),-11,-4%,?,8%,?,1.5µM*
O=[N+]([O-])c1ccc(-c2cn3ccccc3n2)cc1,-65*,.,8%,.,.,.
O=[N+]([O-])c1ccc(Cl)c(/C=N/n2c(-c3ccncc3)n[nH]c2=S)c1,-67*,-5%[7.34 µM],14%,18%[46.1 µM],i[7.34 µM],2%
SMILES,HCMV inh,Vaccinia Venus,HCV inh,MARV entry inh,VACV mCherry inh,LASV entry inh
Nc1c(S(=O)(=O)O)cc(NC(=O)c2ccccc2)c2c1C(=O)c1ccccc1C2=O,.,.,19%,.,.,.
C1=C(CCNc2ncnc3c2[nH]c2ccccc23)CCCC1,-91*,?,1.1µM*,?,?,?
CCN(CC)S(=O)(=O)c1ccc(N2CCOCC2)c(NC(=O)C(=O)c2c(-c3ccccc3)cc3ccccn23)c1,-27,.,14µM*,?,.,?
Cc1cccc(N2CCN(CCCNC(=O)C3CCCN(c4ncnc5c4nc4n5CCCCC4)C3)CC2C)c1 (stereo not given),?,?,?,11µM*,-24%,?
COCC1CCCN(Cc2ccc3c(c2)CN(C(=O)c2ccc(OC)nc2OC)CCO3)C1 (stereo not given),.,6%,.,.,-7%,.
CCCCCCCOc1ccc(OC(=O)c2ccncc2)cc1,-64*,39%,?,?,21%,-21%
CCOC(=O)c1ccc(NC(=O)c2c(C)nn(-c3ccc(F)cc3)c2-n2cccc2)cc1,-5,-15%,.,.,-15%,-2%[46.1 µM]
O=c1oc2ccccc2cc1-c1nc2ccccc2o1,202,.,27%,10%,.,-17%
O=C(Nc1cccc(-c2cnc3ccccc3n2)c1)C1CC(=O)N(c2ccccc2)C1 (stereo not given),14,-15%,13µM*,?,-6%,?
CC(C)CCn1c(=O)c2cccnc2n(CC(=O)Nc2ccccc2)c1=O,23,-5%,.,?,-8%,.
CC(C)Oc1ccc(C(=O)N2CCN(CCc3ccccn3)CC2)cc1,4,-2%,.,6%[46.1 µM],-7%,2%[46.1 µM]
Cc1ccc(CNc2ncnc(N)c2[N+](=O)[O-])cc1,-61*,-11%,1%,17%[46.1 µM],-24%,.
CNC(=O)c1cc(Oc2ccc(NC(=O)Nc3ccc(Cl)c(C(F)(F)F)c3)cc2)ccn1,-100*,10µM*,11µM*,.,?,.
Cc1[nH][nH]c(=O)c1C(c1ccc(-c2ccc(C(=O)O)cc2)o1)c1c(C)[nH][nH]c1=O,-62*,0%,9%,-21%[46.1 µM],i,15%
CC1CCN(CCCNC(=O)CCc2nnc3n(CCc4ccccc4)c(=O)c4ccccc4n23)CC1,8,-9%,?,?,-11%,-17%[46.1 µM]
COC[C@@H](O)[C@H]1OCc2ccccc2[C@H]1C=Cc1ccccc1,.,.,.,7%[14.2 µM],.,.
CCc1c(C)sc2c1CCN(C(=O)Nc1ccc(F)c(Cl)c1)C2c1ccc(F)cc1 (stereo not given),-104*,-2%,.,.,-19%,?
CC1CCCCN1S(=O)(=O)c1ccc(C(=O)Nc2nnc(-c3ccccc3Cl)o2)cc1 (stereo not given),?,-27%,?,13µM*,?,?
CCC(NC(=O)NNC(N)=S)(C(F)(F)F)C(F)(F)F,29,28µM*,16%,?,?,-11%
CCOc1ccccc1C1NC(=O)NC(C)=C1C(=O)OC1CCCC1C (stereo not given),-68*,-25%,3%,?,.,?
